Records with an inconclusive call do not appear. A number with no mark means an inactive call. Active and inactive are the calls of the source. Calls follow the shape of the dose curve; as a rule, active = well fitted inhibition curve with a large enough effect; inconclusive = small, poorly fitted or top-dose-only effect; inactive = flat fitted curve, though single readings scatter.

The record followed here is PubChem BioAssay (NCATS).
% is scaled to controls: 0 for no effect and ±100 for the full control effect; potency is read from the fitted curve at half-maximal effect.

Sequence of Calcium and integrin-binding protein 1 (Homo sapiens) (Q99828 whole entry, looked up): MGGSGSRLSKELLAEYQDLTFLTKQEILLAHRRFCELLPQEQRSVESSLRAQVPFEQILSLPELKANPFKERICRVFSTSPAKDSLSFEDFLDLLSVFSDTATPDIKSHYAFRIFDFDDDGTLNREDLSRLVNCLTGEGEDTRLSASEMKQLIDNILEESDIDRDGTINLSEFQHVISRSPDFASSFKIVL

This assay has as its target Calcium and integrin-binding protein 1 (Homo sapiens) (UniProt Q99828). Nature of the assay: Primary qHTS for Identification of Calcium Integrin Binding Protein 1 (CIB1) Competitor (AID 1508620).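 As to activity change, negative = inhibition: GST tagged CIB1 binding a fluorescein labelled alphaIIb integrin peptide tracer; top concentration of the series differs between compounds.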 As to conditions: CIB1-GST / FITC-alphaIIb peptide fluorescence polarization; series mostly up to 57.7 µM; activity change, negative = inhibition: at the top concentration. In outline: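 Fluorescence polarization competition: CIB1-GST (1 uM final) preincubated with compound 15 min at room temperature, then FITC-labeled alphaIIb peptide (100 nM final) added for another 15 min. Polarization read at Ex 480/Em 540.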
Background: Quantitative high-throughput screening tests each substance at several concentrations.
In the case of `CC1(C)CC[C@]2(C(=O)O)CC[C@]3(C)C(=CCC4[C@@]5(C)CCC(O[C@@H]6OC[C@H](O)[C@H](O)[C@H]6O[C@@H]6O[C@H](CO)[C@@H](O)[C@H](O)[C@H]6O)[C@@](C)(CO)C5CC[C@]43C)[C@@H]2C1` (some centres not stated), the “activity change, negative = inhibition” value is 2.52% [at 30.2 µM].
On to `C=C1[C@H]2CC[C@]3(O)[C@@](CC[C@@H]4[C@](C)(C(=O)O)CCC[C@]43C)(C2)[C@H]1OC(=O)/C(C)=C\C`, for which the “activity change, negative = inhibition” value was 0.2%.
The same measure, in the same setting: next, `COC(=O)[C@@]1(O)C=CC[C@@H]2[C@@]3(C)C[C@@H](c4ccoc4)OC(=O)[C@H]3CC[C@]21C`: -1.71%; `C=C1CC/C=C(/CO)C(=O)C[C@@H]2[C@@H]1CC2(C)C`: 1.08% [at 114 µM]; `O=C1NC(=Nc2ccccc2F)S/C1=C\c1ccc(C(=O)O)cc1`: -15.9% [at 114 µM].
The same measure, in the same setting: the result for `C=C1CCC(OC(C)=O)C2(C)CC3(O)OC(=O)C(C)=C3CC12` (configuration not stated) reads -0.857% [at 114 µM]; that for `CC1=CC(=O)CC(C)(C)C1(O)CCC(C)O` (configuration not stated), 0.25% [at 114 µM].
Same read-out and setting: the result for `C[C@@H]1O[C@@H](O[C@H]2[C@H](OC(=O)C34CCC(C)(C)CC3C3=CCC5C6(C)CC(O)C(O[C@@H]7O[C@H](CO)[C@@H](O)[C@H](O)[C@H]7O)C(C)(C(=O)O)C6CCC5(C)C3(CO)CC4)O[C@H](C)[C@H](O)[C@@H]2O)[C@H](O)[C@H](O)[C@H]1O[C@@H]1OC[C@@H](O)[C@H](O)[C@H]1O` (some centres not stated) reads 4.81% [at 30.2 µM]; that for `CCS(=O)(=O)N1CCC([C@@H](C)n2c(C)c(C(=O)NCc3c(OC)cc(C)[nH]c3=O)c3ccccc32)CC1`, -6.33% [at 114 µM].
For the compound `CC(=O)N[C@H]1[C@H](O[C@H]2CC[C@@]3(C)C(CC[C@]4(C)C3CC=C3C5CC(C)(C)CC[C@]5(C(=O)O)[C@H](O[C@@H]5O[C@H](CO)[C@@H](O)[C@H](O)[C@H]5O)C[C@]34C)C2(C)C)O[C@H](CO[C@@H]2OC[C@H](O)[C@H](O)[C@H]2O[C@@H]2OC[C@@H](O)[C@H](O)[C@H]2O)[C@@H](O)[C@@H]1O` (some centres not stated), the “activity change, negative = inhibition” value was 3.59% [at 30.2 µM].
With `CC(C)=CCCC1(C)Oc2cc3c(c4c2C2C(O4)C(C)(O)CCC21)CN(C(CCC(=O)O)C(=O)O)C3=O` (configuration not stated), the “activity change, negative = inhibition” value is -8.15%.
Same read-out and setting: the result for `COC(=O)C1=CO[C@@H](O[C@@H]2O[C@H](CO[C@@H]3O[C@H](COC(=O)/C=C/c4ccc(O)cc4)[C@@H](O)[C@H](O)[C@H]3O)[C@@H](O)[C@H](O)[C@H]2O)[C@@H]2C(CO)=CC[C@H]12` reads 1.47% [at 30.2 µM]; that for `CCCn1cnc2c(NCc3ccccc3)nc(N[C@H](CC)CO)nc21`, -3.36% [at 114 µM].
In the case of `C[C@H]1C[C@H]2[C@@H]3CCC4=CC(=O)C=C[C@]4(C)[C@@]3(F)[C@@H](O)C[C@]2(C)[C@@]1(O)C(=O)COP(=O)(O)O`, the “activity change, negative = inhibition” value is 0.0609% [at 114 µM].
The same measure, in the same setting: next, `CC(=O)OCC1=C[C@H](O)[C@@H]2C(C(=O)O)=CO[C@@H](O[C@@H]3O[C@H](CO)[C@@H](O)[C@H](O)[C@H]3O)[C@H]12`: -3.03%; `COC(=O)C1(Cc2ccc(O)cc2)OC(=O)C(OC)=C1c1ccc(O)cc1` (configuration not stated): 0.509%; `COC(=O)[C@H](CC1C=NC=N1)NCC12CC3CC(CC(C3)C1)C2` (some centres not stated): -0.602% [at 114 µM].
Regarding `COc1ccc2c(c1)OC[C@]1(O)c3cc4c(cc3O[C@H]21)OCO4`, the “activity change, negative = inhibition” value was -0.915%.
Still for that read-out and setting: the result for `O=C(O)C[C@@H](NC(=O)c1cc(-c2ccc(-c3ccncc3)cc2)cs1)c1ccccc1` reads -11.6% [at 114 µM].
For `Cn1ccnc1CCOC(c1cc2nccc(C(=O)O)c2[nH]1)c1ccccc1Cl` (configuration not stated), the “activity change, negative = inhibition” value was -8.52% [at 114 µM].
On to `COC(=O)C1=C[C@@H](O)[C@@H](O)[C@H](O[C@@H]2O[C@H](COC(=O)/C=C/c3ccccc3)[C@@H](O)[C@H](O)[C@H]2O)C1`, for which the “activity change, negative = inhibition” value was -16.7%.
On the same count and under the same terms, the result for `C=CC1C(O[C@@H]2O[C@H](CO)[C@@H](O)[C@H](O)[C@H]2O)OC=C(C(=O)OC)C1Cc1nccc2c1[nH]c1ccccc12` (some centres not stated) reads -4.67%; that for `C/C(=C\CCC(C)(O)c1ccc(C)cc1)C(=O)O` (configuration not stated), -0.729% [at 114 µM]; that for `C/C=C/C1=CC2=C(CO1)C(=O)[C@](C)(O)[C@H](OC(=O)c1c(O)cc(OC)c(O)c1C)C2`, -9.96%.
In the case of `Clc1ccc2c(c1)C1=NCCN1c1c(-c3noc(C4CC4)n3)ncn1-2`, the “activity change, negative = inhibition” value is -7.06% [at 114 µM].
For `C[C@@H]1O[C@@H](O[C@H]2[C@H](O[C@H]3[C@H](O[C@H]4CC[C@@]5(C=O)C(CC[C@]6(C)C5CC=C5C7CC(C)(C)C[C@@H](O)[C@]7(C)CC[C@]56C)C4(C)C)O[C@H](C(=O)O)[C@@H](O)[C@@H]3O)OC[C@@H](O)[C@@H]2O)[C@H](O)[C@H](O)[C@H]1O` (some centres not stated), the “activity change, negative = inhibition” value is -3.09% [at 30.2 µM].
On to `CC(NC(=O)CC(=O)O)c1nc2ccccc2c(=O)[nH]1` (configuration not stated), for which the Potency is 28.2 µM (active).
